High-throughput results deposited in PubChem BioAssay by National Center for Advancing Translational Sciences (NCATS).
This is a sample that favours compounds with a hit; in the whole collection about 13% have one here.
FMDV antiviral: High Throughput Screening for Foot and Mouth Disease Virus Antivirals | Potency, µM (series often up to 57.9 µM), for inactives: top-dose activity change, negative = inhibition, most hits filed as inhibitors | 410,000 compounds, 1.2% hits | FMDV antiviral cell-based qHTS; calls by dose curve; tested in HEK293T cells; note: read-out not given here; potency is the fitted concentration of half-maximal effect; % is set by controls: 0 for no effect and ±100 for the full control effect; nearly all actives have a fitted effect of over 45% in size
Lassa entry inh: qHTS for Inhibitors of binding or entry into cells for Lassa Virus; Lassa virus pseudotype entry inhibition, cell reporter; AID 540256, 2011; 300,000 compounds, 1.2% hits; Potency, µM (series often up to 37.9 µM), for inactives: top-dose activity change, negative = inhibition, most hits filed as inhibitors; calls by dose curve; tested in HEK293 cells; note: potency is the fitted concentration of half-maximal effect; % is set by controls: 0 for no effect and ±100 for the full control effect; nearly all actives have a fitted effect of over 50% in size
CHX counter: Cycloheximide Counterscreen for Small Molecule Inhibitors of Shiga Toxin. cell reporter, cycloheximide protein synthesis inhibition counterscreen. max response, %. 300,000 compounds, 12% hits; in the data active = max response mostly above about 13%, no sharp cut-off; inactive = mostly below about 14%; note: read at 38.3 µM for the half of the compounds with a filed dose; 0% is about no effect
MARV entry inh: qHTS for inhibitors of binding or entry into cells for Marburg Virus | Marburg virus pseudotyped entry inhibition, cell reporter | Potency, µM (highest dose often 37.8 µM), for inactives: at the highest dose activity change, negative = inhibition, actives largely listed as inhibitors | 300,000 compounds, 1.8% hits | AID 540276, 2011; calls by dose curve; tested in HEK293 cells; note: potency is the fitted concentration of half-maximal effect; % is set by controls: 0 for no effect and ±100 for the full control effect
HCV inh: qHTS Assay for Inhibitors of Hepatitis C Virus (HCV). Huh7.5.1 HCVcc-Cre infection, luciferase reporter, 44 h. 340,000 compounds, 3.4% hits. AID 651820, 2012. Potency, µM (titrated, usually from 41.8 µM), inactives show at the highest dose activity change, negative = inhibition, hits mostly inhibitors; active = well fitted inhibition curve with a large enough effect; inconclusive = small, poorly fitted or top-dose-only effect, or another doubt; inactive = no such curve, though single readings can be large or run the other way; note: potency is the fitted concentration of half-maximal effect; % is set by controls: 0 for no effect and ±100 for the full control effect
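1,000 cells/well; 4 h culture; + compound; + HCVcc-Cre (~0.5 moi); 44 h; luciferase substrate, RT 15 min; read 15 sec.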
Shiga toxin inh: A qHTS for Small Molecule Inhibitors of Shiga Toxin; 290,000 compounds, 9.2% hits; inhibition, % at 38.7 µM; Vero cells, Shiga toxin protein synthesis inhibition reporter; in the data active = inhibition mostly above about 28%, no sharp cut-off; inactive = mostly below about 43%; note: 0% is about no effect
An asterisk follows results filed as active; ? = inconclusive; nt = not tested or not shown; [ ] = dose if it differs, or a comment.

SMILES	FMDV antiviral	Lassa entry inh	CHX counter	MARV entry inh	HCV inh	Shiga toxin inh
COc1ccccc1/C=C1\C(=O)NC(=S)N(c2ccccc2)C1=O	-1%	nt	3	nt	7%	9
CCOc1ccc(NC(=S)N2CCN(c3ccc(N4CCOCC4)nn3)CC2)cc1	-21%	nt	9	nt	-10%	3
COc1ccc(C2=NOC(C(=O)NCc3ccc(F)cc3)C2)cc1OC (stereo unspecified)	-19%	0.82µM*	-5	?	?	-5
Cc1ccccc1CC(=O)N1CCN(C(=O)C2CCCO2)CC1 (stereo unspecified)	-2%	-10%[46.1 µM]	2	15%[46.1 µM]	2%	-19
COc1ccc(NC(=O)/C=C/c2cccc(C(F)(F)F)c2)cn1	?	?	7	?	11µM*	-2
Cc1cc(C(=O)N2CCN(c3cccc(Cl)c3)CC2)c(C)o1	?	?	-5	6.3µM*	?	-23
NS(=O)(=O)OCCCc1ccccc1	-2%	nt	-6	nt	10%	-12
CC(=O)NCCc1nc2cc(NC(=O)c3ccc(F)cc3)ccc2n1C	-18%	-12%	54*	?	?	44*
O=S1(=O)CC(N2CCN(CC3CC3)CC2)CN1C1CCCCC1 (stereo unspecified)	-15%	nt	nt	nt	nt	nt
CCn1c(SC(C)C(=O)Nc2nccs2)nnc1-c1ccncc1 (stereo unspecified)	0%	-8%	-2	6%	10%	-20
CC(=O)c1c(Nc2cccc(F)c2)oc(C)cc1=O	-11%	nt	-3	nt	-5%	-7
O=C(Cc1ccccc1)Nc1ccc(CN2CCOCC2)cc1	nt	15%	31*	8%	9%	81*
COc1cc2cc(C(=O)N3CCC(Cc4ccccc4)CC3)[nH]c2cc1OC	-17%	nt	12	nt	18%	4
Cc1ccc(/C=C2/NC(=O)N(c3ccccc3)C2=O)o1	22%	20%	32*	3%	-15%	90*
O=C1NC2(CCCCC2)C(=O)N1Cc1cc(=O)n2ccsc2n1	8%	nt	0	nt	7%	-10
COC(=O)C(Cc1ccc(OC(=O)c2ccc(Cl)cc2)cc1)N1Cc2ccccc2C1=O (stereo unspecified)	-27%	9%	44*	?	3%	126*
COc1ccc(OC)c(NC(=O)C(C#N)=Cc2ccco2)c1	19%	0%[46.1 µM]	nt	-2%[46.1 µM]	-15%	nt
COc1cc(/C=N/NC(=O)c2ccc(O)cc2)ccc1OCC(=O)Nc1cccc([N+](=O)[O-])c1	-1%	nt	7	nt	?	11
CC1(C)Cc2nc3sc4c(N(CCO)CCO)ncnc4c3cc2CO1	12%	0%	21*	4%	9%	29
COc1cccc(Cc2nc3ccccc3nc2SCC(=O)N2CCCCC2C)c1 (stereo unspecified)	-4%	11µM*	nt	nt	nt	nt
Cc1ccc(C(=O)NNC(=O)c2ccccc2OCc2c(C)noc2C)cc1	7%	6%	nt	3.5µM*	1%	nt
CC(=O)c1ccc(F)c(-c2cc(C)cc3c2OC(CNC(=O)c2cccnc2)C3)c1 (stereo unspecified)	-3%	nt	nt	nt	nt	nt
O=C(N/N=C/c1cc(Br)cs1)c1ccc2c(c1)OCCO2	-3%	?	37*	?	?	68*
COc1ccc(CNS(=O)(=O)c2ccc(F)c(C(=O)Nc3ccccc3OC)c2)cc1	1%	nt	-4	nt	-9%	-11
CC(C)CCC(CCN1CCOCC1)c1ccc2c(c1)OCO2 (stereo unspecified)	-26%	-22%	-2	12µM*	?	-11
SMILES	FMDV antiviral	Lassa entry inh	CHX counter	MARV entry inh	HCV inh	Shiga toxin inh
Cc1ccc2nc(NC(=O)CCNS(=O)(=O)c3ccc(Br)s3)sc2c1	0%	3%	26*	6%	8%	67
Cc1ccc(NC(=O)c2ccc3c(c2)OCO3)cc1Cl	35%	nt	45*	nt	4%	90*
C[C@]1(O)CC(=O)C=C[C@H]1Nc1ccccc1	25µM*	nt	nt	nt	-14%	nt
CC1CCN(c2ccc(-c3cccc(NC(=O)C(F)(F)F)c3)nn2)CC1	16µM*	2.2µM*	-16	?	-20%	-27
N/C(Cc1ccccc1)=N\OC(=O)c1cccc2ccccc12	?	?	29*	?	?	64*
CCOc1ccccc1NC(=O)C1CCCN(S(=O)(=O)c2cccs2)C1 (stereo unspecified)	0%	12%[46.1 µM]	nt	3%[46.1 µM]	nt	nt
COc1ccc2occ(C(=O)c3ccc(N)cc3)c2c1	10%	nt	39*	nt	-15%	71*
O=C(O)c1cc(-c2ccc(N3CCOCC3)cc2)nn1-c1ccc(F)cc1F	-17%	11%[46.1 µM]	1	0%[46.1 µM]	11%	-9
CC1Cc2ccccc2N1C(=S)Nc1ccc(S(N)(=O)=O)cc1 (stereo unspecified)	-10%	?	-1	4%	1%	14
Cc1cccc(OCC(=O)NC(Cc2ccccc2)C(=O)O)c1 (stereo unspecified)	-19%	-7%	-6	3%	11%	-12
COc1cccc(C(=O)N=c2sc3c(C)ccc(OC)c3n2C)c1	55%	nt	45*	nt	?	49*
O=C(c1cccc(F)c1F)N1CCOc2ccc(CN3CCN(Cc4ccccn4)CC3)cc2C1	10%	nt	nt	nt	nt	nt
Cn1cccc1/C=N/N1CCN(c2ccccn2)CC1	0%	13%	38*	?	0%	61*
Cc1ccc(-c2nnc(SCC(=O)Nc3nccs3)n2N)cc1	92%	-2%	30*	4%	8%	43*
O=C(c1cccc(C(=O)N(c2ccccn2)C2CCCCC2)c1)N(c1ccccn1)C1CCCCC1	-7%	?	-6	9.2µM*	-20%	43
Cc1ccc(NC(=O)/C=C/c2ccc(Cl)cc2)nc1	0%	1%	22*	-26%[46.1 µM]	?	50*
O=C(/C=C/c1ccc([N+](=O)[O-])cc1)N1CCN(c2ccccc2F)CC1	35%	?	15*	?	18%	46*
CN1OCC(S(=O)(=O)c2ccccc2)C1c1ccccc1 (stereo unspecified)	-13%	16%[46.1 µM]	9	-4%[46.1 µM]	6%	-3
CC1SC(C)C(=O)N(CC(=O)NCc2ccc(F)cc2)C1=O (stereo unspecified)	5%	nt	13*	1%	13%	4
CCC(C(=O)O/N=C(\N)c1ccc(Cl)cc1)c1ccccc1 (stereo unspecified)	16%	3%	9	-8%[46.1 µM]	0%	-1
CC(C)c1ccc(/C=C/C(=O)O)cc1	19%	7%	5	7%[46.1 µM]	4%	-1
Cc1ccc2nc(SC(C)C(=O)N3CC(C)OC(C)C3)[nH]c2c1 (stereo unspecified)	-11%	27%[46.1 µM]	35	4%[46.1 µM]	17%	33
COCCN(CC(=O)Nc1cccc(C)c1)S(=O)(=O)c1ccc(S(=O)(=O)N2CCCC2)cc1	-18%	7%	-2	0%	?	-9
Cc1ccc(-n2ncc3c(N4CCN(Cc5ccccc5)CC4)ncnc32)cc1Cl	13µM*	5%[46.1 µM]	nt	nt	nt	nt
CCc1ccc(Nc2n[n+](-c3ccccc3)c(-c3ccc(OC)c(Br)c3)s2)cc1	0%	nt	26*	nt	?	33*
CC(=O)c1ccc(NC(=O)COc2ccc3c(c2)OCO3)cc1	31%	9%	19*	16%[46.1 µM]	1%	4
